# Laboratory results from PubChem BioAssay (EPA / NIEHS).
# Records with an inconclusive call do not appear. Active and inactive are the calls of the source. Rule for the calls: active = hit-call score of the fitted dose curve at least 0.9, where 1 is the maximum; inconclusive = response in the unintended direction; inactive = score below 0.9.
# Columns and labels:
# [1] = target: human Protein Tyrosine Phosphatase Receptor Type B (PTPRB), PTPRB (gene 5787) (UniProt P23467); assay: NVS_ENZ_hPTPRB: NovaScreen (NVS) Enzymatic Assay for human Protein Tyrosine Phosphatase Receptor Type B (PTPRB) (AID 2283211)
# Procedure, shortened: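 Recombinant human PTPRB with a fluorescent substrate, product separated by electrophoretic mobility shift; read 1 h after dosing. Primary screen in duplicate at 25 uM; actives then retested in concentration series; loss of signal versus DMSO.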
# [2] = target: human Protein Tyrosine Phosphatase Receptor Type C (PTPRC), PTPRC (gene 5788) (UniProt P08575); assay: NVS_ENZ_hPTPRC: NovaScreen (NVS) Enzymatic Assay for human Protein Tyrosine Phosphatase Receptor Type C (PTPRC) (AID 2283212)
# Procedure, shortened: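 Absorbance-based phosphatase activity of human PTPRC protein extracted from yeast was measured 1 h post-dosing. Compounds first tested at 25 uM in duplicate, then those passing threshold in singleton concentration series to 50 uM.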
# [3] = target: human Protein Tyrosine Phosphatase Receptor Type M (PTPRM), PTPRM (gene 5797) (UniProt P28827); assay: NVS_ENZ_hPTPRM: NovaScreen (NVS) Enzymatic Assay for human Protein Tyrosine Phosphatase Receptor Type M (PTPRM) (AID 2283215)
# Procedure, shortened: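 Read-out is fluorescence after electrophoretic separation of substrate and product, taken 1.33 h post-dosing with recombinant enzyme. Compounds screened at 25 uM in duplicate, then concentration series for actives; activity as signal loss relative to DMSO.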
# [4] = target: human Sirtuin 2 (SIRT2), SIRT2 (gene 22933) (UniProt Q8IXJ6); assay: NVS_ENZ_hSIRT2: NovaScreen (NVS) Enzymatic Assay for human Sirtuin 2 (SIRT2) (AID 2283217)
# Procedure, shortened: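 Single-point duplicate screen at 25 uM, then concentration-response (max 50 uM) for chemicals passing threshold. Enzyme activity of recombinant human SIRT2 measured after 1 hr by fluorescence with mobility-shift separation of product; DMSO baseline.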
# [5] = target: human Sirtuin 1 (SIRT1), SIRT1 (gene 23411) (UniProt Q96EB6); assay: NVS_ENZ_hSIRT1: NovaScreen (NVS) Enzymatic Assay for human Sirtuin 1 (SIRT1) (AID 2283219)
# Procedure, shortened: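 Cell-free recombinant SIRT1 with a fluorescent substrate; substrate and product separated by electrophoretic mobility shift and read by fluorescence intensity, 1 h after dosing. Primary screen at 25 uM in duplicate; hits re-run in concentration-response up to 50 uM, relative to DMSO.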
# [6] = target: human Tyrosine Protein Kinase Receptor Tie-2 (Tie2), TEK (gene 7010) (UniProt Q02763); assay: NVS_ENZ_hTie2: NovaScreen (NVS) Enzymatic Assay for human Tyrosine Protein Kinase Receptor Tie-2 (Tie2) (AID 2283225)
# Procedure, shortened: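 Substrate and product were separated by mobility shift and detected by fluorescence after a 1-hour reaction with recombinant Tie2. Chemicals passing a 25 uM single-point screen were titrated to a maximum of 50 uM. Results were normalized to DMSO baseline.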
# [7] = target: rat Adenylate Cyclase, Forskolin Stimulated, Adcy5 (gene 64532) (UniProt Q04400); assay: NVS_ENZ_rACFSKBinding: NovaScreen (NVS) Enzymatic Assay for rat Adenylate Cyclase, Forskolin Stimulated (AID 2283232)
# Procedure, shortened: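 Chemicals were first tested at 25 uM in duplicate, then hits run as concentration series with top concentration 50 uM. Enzyme source was rat forebrain membranes; radiometric filter read-out after 1 h, referenced to DMSO.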
# [8] = system: rat Monoamine Oxidase, MAO-A, Peripheral (MAOAP), gene 29253; assay: NVS_ENZ_rMAOAP: NovaScreen (NVS) Enzymatic Assay for rat Monoamine Oxidase, MAO-A, Peripheral (MAOAP) (AID 2283237)
# Procedure, shortened: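 Scintillation counting tracked MAO-A activity in a cell-free rat liver mitochondrial membrane prep, read 1.17 hours after compound addition. Single-point duplicate testing at 25 uM preceded concentration-response follow-up; activity was fitted relative to DMSO.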
# [9] = system: bovine Angiotensin II Receptor Type 2 (AT2), gene 407157; assay: NVS_GPCR_bAT2: NovaScreen (NVS) G Protein-Coupled Receptor Assay for bovine Angiotensin II Receptor Type 2 (AT2) (AID 2283240)
# Procedure, shortened: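 Radioligand displacement on bovine cerebellar membranes, 1 hour incubation, filter-based scintillation counting; loss of signal vs DMSO. Duplicate single-point screen at 25 uM, then concentration-response to 50 uM maximum.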
# [10] = target: human SRC Proto-Oncogene, Non-receptor Tyrosine Kinase (SRC), SRC (gene 6714) (UniProt P12931); assay: NVS_ENZ_hSRC: NovaScreen (NVS) Enzymatic Assay for human SRC Proto-Oncogene, Non-receptor Tyrosine Kinase (SRC) (AID 2283223)
# Procedure, shortened: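 Compounds passing 30% inhibition at 25 uM (duplicate) were titrated to a top concentration of 50 uM. Enzyme activity read by fluorescence with mobility-shift substrate/product separation after 1 h; DMSO baseline.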
# [11] = target: human Vascular Endothelial Growth Factor Receptor 3 (VEGFR3), FLT4 (gene 2324) (UniProt P35916); assay: NVS_ENZ_hVEGFR3: NovaScreen (NVS) Enzymatic Assay for human Vascular Endothelial Growth Factor Receptor 3 (VEGFR3) (AID 2283229)
# Procedure, shortened: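 Chemicals first run in duplicate at 25 uM, with actives re-tested in concentration series to a top of 50 uM. Recombinant VEGFR3 activity measured after 1 h via fluorescence with mobility-shift product separation; inhibition fitted relative to DMSO.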
# [12] = target: rat Acetylcholinesterase (AChE), Ache (gene 83817) (UniProt P37136); assay: NVS_ENZ_rAChE: NovaScreen (NVS) Enzymatic Assay for rat Acetylcholinesterase (AChE) (AID 2283233)
# Procedure, shortened: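 Compounds first screened at 25 uM in duplicate, then those passing threshold tested in concentration series up to 50 uM, against AChE from rat brain membranes. Enzyme activity read by absorbance at 0.33 h; inhibition scored versus DMSO.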
# [13] = target: human Vascular Endothelial Growth Factor Receptor 2 (VEGFR2), KDR (gene 3791) (UniProt P35968); assay: NVS_ENZ_hVEGFR2: NovaScreen (NVS) Enzymatic Assay for human Vascular Endothelial Growth Factor Receptor 2 (VEGFR2) (AID 2283230)
# Procedure, shortened: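 Cell-free recombinant VEGFR2 kinase, fluorescent substrate with electrophoretic mobility-shift separation; read 1 h after dosing. Screened at 25 uM in duplicate, hits to concentration-response up to 50 uM; loss-of-signal versus DMSO.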
# [14] = target: rat Catechol-O-Methyl Transferase (COMT), Comt (gene 24267) (UniProt P22734); assay: NVS_ENZ_rCOMT: NovaScreen (NVS) Enzymatic Assay for rat Catechol-O-Methyl Transferase (COMT) (AID 2283235)
# Procedure, shortened: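 Rat dorsal striatum extract served as COMT source; product quantified by HPLC/spectrophotometry, read at 0 h after dosing. Primary single-concentration screen at 25 uM, followed by concentration series to a 50 uM maximum.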
# [15] = target: rat Monoamine Oxidase, MAO-B, Central (MAOBC), Maob (gene 25750) (UniProt P19643); assay: NVS_ENZ_rMAOBC: NovaScreen (NVS) Enzymatic Assay for rat Monoamine Oxidase, MAO-B, Central (MAOBC) (AID 2283238)
# Procedure, shortened: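 Here MAO-B activity in rat brain preparations is quantified radiometrically, counts taken at 1.17 hours. Concentration-response runs reach 50 uM, with plate controls, and values are fitted as loss of signal from the DMSO baseline.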
# human Sirtuin 1 (SIRT1), SIRT1 (gene 23411), sequence (Q96EB6 whole entry, looked up): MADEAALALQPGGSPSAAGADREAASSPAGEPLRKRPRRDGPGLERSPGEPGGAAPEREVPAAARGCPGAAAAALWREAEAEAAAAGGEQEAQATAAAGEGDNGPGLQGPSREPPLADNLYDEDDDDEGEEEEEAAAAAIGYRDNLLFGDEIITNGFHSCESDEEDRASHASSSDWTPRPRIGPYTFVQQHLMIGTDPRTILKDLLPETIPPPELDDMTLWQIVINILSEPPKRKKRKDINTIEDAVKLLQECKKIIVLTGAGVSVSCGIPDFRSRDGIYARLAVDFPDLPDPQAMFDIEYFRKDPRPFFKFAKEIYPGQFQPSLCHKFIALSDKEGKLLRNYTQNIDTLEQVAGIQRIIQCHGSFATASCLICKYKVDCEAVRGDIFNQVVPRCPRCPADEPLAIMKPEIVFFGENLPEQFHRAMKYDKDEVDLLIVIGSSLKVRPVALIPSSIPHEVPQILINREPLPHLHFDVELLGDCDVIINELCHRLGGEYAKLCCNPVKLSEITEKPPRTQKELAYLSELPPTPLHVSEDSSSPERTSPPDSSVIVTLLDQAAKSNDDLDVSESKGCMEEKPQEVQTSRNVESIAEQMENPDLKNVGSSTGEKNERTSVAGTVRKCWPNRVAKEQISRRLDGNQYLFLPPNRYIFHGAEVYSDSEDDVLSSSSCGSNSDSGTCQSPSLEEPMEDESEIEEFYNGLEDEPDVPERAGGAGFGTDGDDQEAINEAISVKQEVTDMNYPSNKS
# human Sirtuin 2 (SIRT2), SIRT2 (gene 22933), sequence (Q8IXJ6 whole entry, looked up): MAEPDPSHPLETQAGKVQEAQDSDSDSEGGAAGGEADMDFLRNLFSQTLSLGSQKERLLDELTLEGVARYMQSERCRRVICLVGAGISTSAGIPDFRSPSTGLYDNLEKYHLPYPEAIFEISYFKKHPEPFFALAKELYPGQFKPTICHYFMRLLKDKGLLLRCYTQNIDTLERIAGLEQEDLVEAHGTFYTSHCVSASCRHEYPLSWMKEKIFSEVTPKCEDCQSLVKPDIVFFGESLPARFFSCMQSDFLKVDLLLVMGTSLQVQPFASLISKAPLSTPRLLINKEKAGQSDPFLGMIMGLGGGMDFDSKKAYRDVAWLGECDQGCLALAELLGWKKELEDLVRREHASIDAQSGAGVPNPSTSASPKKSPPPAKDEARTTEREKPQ
# human Protein Tyrosine Phosphatase Receptor Type C (PTPRC), PTPRC (gene 5788), sequence (P08575 whole entry, looked up): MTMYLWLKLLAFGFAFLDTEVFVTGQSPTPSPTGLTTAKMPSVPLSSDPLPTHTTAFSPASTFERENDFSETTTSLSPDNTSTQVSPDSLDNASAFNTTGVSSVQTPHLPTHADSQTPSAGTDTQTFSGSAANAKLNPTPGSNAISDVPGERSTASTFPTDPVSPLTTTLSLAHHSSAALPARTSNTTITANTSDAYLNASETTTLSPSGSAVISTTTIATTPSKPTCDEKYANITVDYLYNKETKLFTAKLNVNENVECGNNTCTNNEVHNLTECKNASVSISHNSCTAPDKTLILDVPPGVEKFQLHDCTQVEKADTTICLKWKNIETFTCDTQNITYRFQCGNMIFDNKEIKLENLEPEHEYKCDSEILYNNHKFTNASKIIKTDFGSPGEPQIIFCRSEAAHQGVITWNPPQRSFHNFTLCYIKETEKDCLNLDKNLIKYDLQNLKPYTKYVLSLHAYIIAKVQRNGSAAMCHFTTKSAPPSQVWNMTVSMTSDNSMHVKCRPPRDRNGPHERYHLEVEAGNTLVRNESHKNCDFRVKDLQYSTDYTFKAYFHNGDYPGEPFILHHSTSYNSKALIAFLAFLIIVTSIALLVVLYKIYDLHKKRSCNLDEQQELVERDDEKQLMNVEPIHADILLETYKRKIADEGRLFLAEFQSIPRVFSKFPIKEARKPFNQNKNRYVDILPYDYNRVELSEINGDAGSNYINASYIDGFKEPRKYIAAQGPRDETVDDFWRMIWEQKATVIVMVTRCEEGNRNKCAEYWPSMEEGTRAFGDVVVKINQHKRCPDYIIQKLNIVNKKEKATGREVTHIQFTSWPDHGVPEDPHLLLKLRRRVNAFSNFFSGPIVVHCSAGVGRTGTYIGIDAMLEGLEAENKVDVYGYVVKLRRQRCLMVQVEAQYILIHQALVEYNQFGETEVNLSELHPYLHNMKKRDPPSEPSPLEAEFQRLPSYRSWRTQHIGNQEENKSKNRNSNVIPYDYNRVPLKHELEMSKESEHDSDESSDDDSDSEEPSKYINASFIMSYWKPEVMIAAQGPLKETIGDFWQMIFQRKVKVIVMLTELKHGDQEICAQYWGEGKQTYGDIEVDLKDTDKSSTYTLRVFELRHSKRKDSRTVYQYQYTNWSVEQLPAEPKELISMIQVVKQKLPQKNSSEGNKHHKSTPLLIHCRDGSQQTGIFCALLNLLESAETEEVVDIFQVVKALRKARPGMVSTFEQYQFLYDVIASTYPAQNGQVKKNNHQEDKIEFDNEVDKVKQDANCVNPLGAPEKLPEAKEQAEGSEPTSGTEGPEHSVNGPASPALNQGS
# rat Adenylate Cyclase, Forskolin Stimulated, Adcy5 (gene 64532), sequence (Q04400 whole entry, looked up): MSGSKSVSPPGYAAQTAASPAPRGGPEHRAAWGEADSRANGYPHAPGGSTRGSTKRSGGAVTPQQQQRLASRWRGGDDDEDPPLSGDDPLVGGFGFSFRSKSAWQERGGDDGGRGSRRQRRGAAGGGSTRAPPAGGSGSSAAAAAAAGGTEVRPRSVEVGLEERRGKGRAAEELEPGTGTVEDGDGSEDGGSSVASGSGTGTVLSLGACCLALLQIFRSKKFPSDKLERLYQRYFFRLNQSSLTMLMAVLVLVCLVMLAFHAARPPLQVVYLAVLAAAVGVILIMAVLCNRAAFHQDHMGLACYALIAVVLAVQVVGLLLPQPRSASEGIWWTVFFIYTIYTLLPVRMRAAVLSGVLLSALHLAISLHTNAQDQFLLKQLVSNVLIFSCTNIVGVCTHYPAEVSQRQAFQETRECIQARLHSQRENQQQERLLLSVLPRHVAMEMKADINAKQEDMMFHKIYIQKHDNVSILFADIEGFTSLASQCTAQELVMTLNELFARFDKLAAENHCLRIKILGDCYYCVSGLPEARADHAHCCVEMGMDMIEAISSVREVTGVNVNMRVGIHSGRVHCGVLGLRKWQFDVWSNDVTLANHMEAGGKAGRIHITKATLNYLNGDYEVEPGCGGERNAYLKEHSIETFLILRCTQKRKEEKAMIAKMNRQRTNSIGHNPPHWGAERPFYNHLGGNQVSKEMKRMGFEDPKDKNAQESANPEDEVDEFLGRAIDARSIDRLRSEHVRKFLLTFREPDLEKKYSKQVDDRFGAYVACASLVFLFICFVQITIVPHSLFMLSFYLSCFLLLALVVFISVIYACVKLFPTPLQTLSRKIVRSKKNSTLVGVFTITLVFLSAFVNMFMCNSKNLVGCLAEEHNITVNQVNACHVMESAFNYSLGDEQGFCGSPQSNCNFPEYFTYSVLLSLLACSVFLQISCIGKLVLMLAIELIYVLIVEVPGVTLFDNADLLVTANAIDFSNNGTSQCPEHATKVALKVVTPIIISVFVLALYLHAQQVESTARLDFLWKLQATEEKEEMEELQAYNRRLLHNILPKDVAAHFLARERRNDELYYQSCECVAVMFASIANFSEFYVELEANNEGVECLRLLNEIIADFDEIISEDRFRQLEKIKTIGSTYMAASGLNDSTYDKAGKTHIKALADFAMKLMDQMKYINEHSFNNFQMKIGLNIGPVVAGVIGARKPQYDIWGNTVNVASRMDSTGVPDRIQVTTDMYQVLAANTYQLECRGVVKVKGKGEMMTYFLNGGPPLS
# rat Acetylcholinesterase (AChE), Ache (gene 83817), sequence (P37136 whole entry, looked up): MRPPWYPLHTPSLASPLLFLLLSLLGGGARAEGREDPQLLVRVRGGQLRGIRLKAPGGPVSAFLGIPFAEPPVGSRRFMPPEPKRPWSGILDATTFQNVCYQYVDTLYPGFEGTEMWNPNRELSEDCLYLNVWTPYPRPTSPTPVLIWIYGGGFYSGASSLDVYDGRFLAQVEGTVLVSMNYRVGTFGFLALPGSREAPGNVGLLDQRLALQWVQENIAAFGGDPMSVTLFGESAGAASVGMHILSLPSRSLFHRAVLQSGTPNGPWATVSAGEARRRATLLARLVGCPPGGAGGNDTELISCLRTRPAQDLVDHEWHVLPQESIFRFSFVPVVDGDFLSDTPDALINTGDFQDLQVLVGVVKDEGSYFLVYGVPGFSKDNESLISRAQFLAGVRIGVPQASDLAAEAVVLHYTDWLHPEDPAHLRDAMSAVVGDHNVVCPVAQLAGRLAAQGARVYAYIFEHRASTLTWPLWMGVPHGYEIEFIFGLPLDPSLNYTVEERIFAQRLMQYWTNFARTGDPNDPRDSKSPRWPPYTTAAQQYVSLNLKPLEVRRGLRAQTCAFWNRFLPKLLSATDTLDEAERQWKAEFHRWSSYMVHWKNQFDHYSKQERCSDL
# human SRC Proto-Oncogene, Non-receptor Tyrosine Kinase (SRC), SRC (gene 6714), sequence (P12931 whole entry, looked up): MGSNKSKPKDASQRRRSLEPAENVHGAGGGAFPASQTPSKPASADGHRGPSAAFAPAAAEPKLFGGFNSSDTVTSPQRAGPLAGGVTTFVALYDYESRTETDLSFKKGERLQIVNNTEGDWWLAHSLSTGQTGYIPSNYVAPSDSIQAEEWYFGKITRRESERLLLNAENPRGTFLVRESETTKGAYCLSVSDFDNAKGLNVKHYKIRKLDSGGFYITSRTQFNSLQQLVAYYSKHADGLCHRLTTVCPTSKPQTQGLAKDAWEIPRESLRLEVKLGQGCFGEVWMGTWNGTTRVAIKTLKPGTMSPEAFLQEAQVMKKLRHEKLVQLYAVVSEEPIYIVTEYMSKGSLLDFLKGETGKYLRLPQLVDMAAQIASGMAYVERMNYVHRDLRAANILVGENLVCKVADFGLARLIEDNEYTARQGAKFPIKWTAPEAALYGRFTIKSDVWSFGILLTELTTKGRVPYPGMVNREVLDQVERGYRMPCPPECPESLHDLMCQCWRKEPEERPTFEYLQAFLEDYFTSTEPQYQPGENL
compound,measurement,setting,value
O=c1[nH]c(=O)[nH]c(=O)[nH]1,outcome,[1],inactive
O=C(O)C(Cl)(Cl)Cl,outcome,[2],inactive
O=C(O)C(F)(F)C(F)(F)C(F)(F)C(F)(F)C(F)(F)C(F)(F)C(F)(F)C(F)(F)C(F)(F)C(F)(F)F,AC50,[2],11.9 µM (active)
CC(=O)[O][Hg][c]1ccccc1,outcome,[3],inactive
same,AC50,[4],2.46 µM (active)
same,AC50,[5],6.16 µM (active)
same,outcome,[6],inactive
same,AC50,[7],26.8 µM (active)
same,AC50,[8],1.13 µM (active)
same,AC50,[9],37.4 µM (active)
CC(C)(C)CC(C)(C)c1ccc(O)cc1,outcome,[4],inactive
CCC(C)(C)c1ccc(O)c(C(C)(C)CC)c1,outcome,[5],inactive
ClC1(Cl)C2(Cl)C3(Cl)C4(Cl)C(Cl)(Cl)C5(Cl)C3(Cl)C1(Cl)C5(Cl)C24Cl (stereo not given),outcome,[10],inactive
COP(=S)(OC)Oc1ccc(Sc2ccc(OP(=S)(OC)OC)cc2)cc1,outcome,[6],inactive
Clc1ccc(C2(Cn3cncn3)CC(Br)CO2)c(Cl)c1 (stereo not given),outcome,[11],inactive
CCN1CCC2(CC1)COc1cc3c(cc12)N(C(=O)c1ccc(-c2ccc(-c4nnc(C)o4)cc2C)cc1)CC3,AC50,[12],3.06 µM (active)
same,AC50,[8],23.4 µM (active)
O=C(Nc1ccc2[nH]ccc2c1)c1cc2cc(F)ccc2n1Cc1cccc(F)c1,outcome,[13],inactive
same,outcome,[9],inactive
C=C(C)C(=O)[O][Sn]([CH2]CCC)([CH2]CCC)[CH2]CCC,outcome,[7],inactive
same,AC50,[9],25 µM (active)
COc1cc2c(cc1OC)[C@@]13CCN4CC5=CCO[C@H]6CC(=O)N2[C@H]1[C@H]6[C@H]5C[C@H]43,AC50,[12],18.1 µM (active)
Oc1cccc2cccnc12,AC50,[14],1.53 µM (active)
same,outcome,[15],inactive
CC12CC1(C)C(=O)N(c1cc(Cl)cc(Cl)c1)C2=O (stereo not given),outcome,[8],inactive
